High-throughput results from PubChem BioAssay.
A selection: hits, their analogues and other compounds. The true share with any hit is near 4.1%.
hcDAF-12 act: H. contortus DAF-12 activation, primary screen; HEK293 hcDAF-12 lit1-tk-luc reporter, luminescence; 0% DMSO, 100% Δ7-dafachronic acid; activation, % at 6.8 µM; 1.4% of 370,000 active; AID 652067;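 active means activation above the mean of all tested compounds plus 3 SD, cut at about 5.5% in these data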
hgDAF-12 ag: agonists of H. glycines DAF-12 nuclear receptor; AID 687014; activation, % at 6.8 µM; HEK293 GAL4-hgDAF12 UAS-luciferase reporter, agonist luminescence; normalized to butyrate control; 1.8% of 370,000 active;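 active means activation above a cutoff set at the mean of all screened compounds plus 3 SD, cut at about 10% in these data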
DAX1 inh-1: blocks DAX1 repression of SF-1 activated StAR promoter; HEK293T StAR-luciferase reporter, SF-1/DAX-1 repression relief; AID 652010; inhibition, % at 6.8 µM; 1.1% of 370,000 active;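 active means inhibition above the mean over all tested compounds plus 3 SD, cut at about 3.6% in these data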;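 further: higher inhibition means more luminescence from relief of DAX-1 repression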
ssDAF12 agonist: activators of S. stercoralis DAF-12 nuclear receptor | 1% of 370,000 active | AID 652126 | HEK293 ssDAF-12/GRIP1 lit1-tk-luc reporter, luminescence; % of 3 µM dafachronic acid response | activation, % at 6.8 µM;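 active means activation above the mean over all tested compounds plus 3 SD, cut at about 0.9% in these data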
DAX1 inh-2: NR0B1 (DAX1) inhibition; HEK293 Gal4-DAX1 luciferase reporter, luminescence; P51843; 0.99% of 340,000 active; AID 504766; inhibition, % at 6.75 µM;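 active means inhibition above the mean over all tested compounds plus 3 SD, cut at about 4.2% in these data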;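 further: inhibition shows as a rise in luminescence from relieved DAX1 repression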
Target sequence (P51843 207-470 limits assumed): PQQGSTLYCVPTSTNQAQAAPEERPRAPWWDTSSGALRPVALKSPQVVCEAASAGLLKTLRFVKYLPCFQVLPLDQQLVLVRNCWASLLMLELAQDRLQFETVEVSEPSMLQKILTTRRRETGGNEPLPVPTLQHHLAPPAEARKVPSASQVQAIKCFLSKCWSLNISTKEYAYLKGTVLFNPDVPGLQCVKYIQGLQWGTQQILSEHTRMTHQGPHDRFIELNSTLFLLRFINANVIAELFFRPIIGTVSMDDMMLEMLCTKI
Hits are given with their value; 0 = inactive; - = no result shown.

SMILES	hcDAF-12 act	hgDAF-12 ag	DAX1 inh-1	ssDAF12 agonist	DAX1 inh-2
Cc1ccc(NC(=O)COC(=O)CCC(=O)c2cccs2)c(Br)c1	0	0	0	0	0
Cc1ccc(NC(=O)NC2CCCCC2)cc1Cl	0	12	0	0	0
COc1cc(OC)c(C(=O)O/N=C(\N)c2ccccn2)cc1OC	0	0	0	0	0
COC(=O)c1cc(-c2cccc3ccccc23)c(=O)n2c1CCC2	0	0	0	0	-
Cc1nc(NC(=S)NC(=O)c2cccs2)ccc1Br	0	0	0	1.3	0
Nc1cc(=O)[nH]c(SCC(=O)Nc2ccc(F)c(Cl)c2)n1	0	0	0	0	0
COc1ccc(Nc2ncnc3c2oc2ccccc23)cc1	0	12	0	0	0
O=C(Nc1ccc(Br)cn1)c1cccc(C(=O)Nc2ccc(Br)cn2)c1	0	0	0	0	0
O=C(Nc1cccc(S(=O)(=O)N2CCOCC2)c1)c1cnn2c(C(F)F)cc(-c3ccccc3)nc12	0	0	0	0	5.0
Cc1ccc2nc(N3CCN(Cc4nnnn4C4CCCC4)CC3)c(C#N)cc2c1	0	0	0	0	5.7
CCN(CC)c1ccc(NC(=S)NC(=O)c2cccs2)cc1	0	11	0	0	0
CCN(CC)c1ccc(-c2nn3c(-c4ccc(C(C)(C)C)cc4)nnc3s2)cc1	0	0	0	0	-
Cn1c(=NC(=O)CS(=O)(=O)c2ccccc2)sc2ccccc21	0	0	0	0	0
O=C(C(=O)N1CCc2ccccc2C1)c1cn(CC(=O)N2CCOCC2)c2ccccc12	0	0	0	1.8	0
O=C(CCn1nnc2ccccc21)N1CCN(c2ccc(F)cc2)CC1	0	0	0	0	-
C=CCN1C(=O)c2n[nH]c(COC)c2C1c1cccc(C(F)(F)F)c1 (centres undefined)	0	0	0	0	-
CC1CCCN(C(=O)CSc2nnc(-c3cccs3)o2)C1 (centres undefined)	0	12	0	0	0
O=C(/C=C/c1ccccc1Cl)Nc1ccc2c(c1)C(=O)NC2=O	0	0	0	0	0
O=C(NCc1ccccc1CN1CCCC1)C1CCN(C(=O)c2ccc(F)cc2)CC1	0	0	3.8	0	0
CC(=O)N/C(=C/c1ccccc1)C(=O)NC(Cc1ccccc1)C(=O)O (centres undefined)	0	11	0	0	0
COc1ccc(C(=O)C2CCCN(Cc3cc(C)c(O)c(C)c3)C2)c(OC)c1 (centres undefined)	0	0	0	0	0
COc1cccc(CNC(=O)[C@H]2CCCN2C(=O)[C@H]2CCCN2C(=O)c2cccc(F)c2)c1	0	0	0	0	-
O=C(COC(=O)c1ccc2ccccc2n1)c1ccccc1	0	0	0	1.3	0
O=C(NCc1ccco1)/C(=C\C=C\c1ccccc1)NC(=O)c1ccco1	0	0	0	0	7.4
Cc1ccc(OCC(=O)Nc2cccc(O)c2)cc1C	0	10.8	0	0	0
SMILES	hcDAF-12 act	hgDAF-12 ag	DAX1 inh-1	ssDAF12 agonist	DAX1 inh-2
Cc1ccc(-c2nnn3c2nc(NCCc2ccc(S(N)(=O)=O)cc2)c2ccccc23)cc1	5.7	0	0	0	0
Nc1[nH]c(C(=O)c2ccccc2)c(-c2ccc(Cl)cc2)c1C(=O)c1c[nH]c2ccccc12	0	0	0	0	-
CCC(=O)Nc1ccc(S(=O)(=O)Nc2ncccn2)cc1	0	0	0	0	0
COc1ccc(S[C@]2(C(=O)N3CCOCC3)CC(=O)N(C(=O)Nc3ccc(C)c(Cl)c3)[C@@H]2c2ccc(OC)cc2)cc1	0	0	0	0	-
CCOC(=O)C1(Cc2cccc(OC)c2)CCCN(C(=O)c2cc(CC(C)C)[nH]n2)C1 (centres undefined)	0	0	3.8	0	0
CCCCn1c(N)c(N(CC(C)C)C(=O)c2cc(C)nc3ccccc23)c(=O)[nH]c1=O	0	0	0	0	0
O=C(COc1cc(Cl)ccc1Cl)Nc1nnc(C2CC2)s1	0	0	0	0	0
O=C1N/C(=C/c2ccc(Br)cc2)C(O)=C1C=NCc1ccccc1	5.6	0	0	0	0
Cc1ccc(NC(=O)CCNC(=O)c2ccc(Cl)cc2)cc1C	0	0	0	0	0
CCOC(=O)C(NC(=O)NCc1ccc(F)cc1)(OCC)C(F)(F)F (centres undefined)	0	0	0	0	0
c1ccc(Nc2nnc(-c3cccc4ccccc34)o2)cc1	6.3	0	0	1.2	-
COc1ccc(OCCSc2nnnn2C2CCCCC2)cc1	0	0	0	0	0
Cc1ccc(Cc2c(-c3ccccc3)nc3c4ccccc4ccn23)cc1	0	0	0	0	-
Nc1n[nH]c(N)c1N=Nc1ccc(Cl)cc1	0	13	0	0	0
COc1ccccc1NC(=S)NC(=O)CCc1ccccc1	0	0	0	0	0
Cc1cccc(C)c1OCC(=O)Nc1cccc(C(=O)O)c1	0	0	3.8	0	0
O=[N+]([O-])c1ccccc1Nc1nc(-c2cccnc2)cs1	5.6	0	0	0	0
O=[N+]([O-])c1ccc(NCc2ccncc2)cc1	0	0	0	0	4.6
CCOC(=O)c1sc(=NC(=O)c2ccc(C)c(C)c2)n(C)c1C	0	0	0	0	0
COc1ccc(Cl)c(-c2cc(C(=O)Nc3ccc(F)cc3)[nH]n2)c1	0	12.4	0	0	-
CC(O)CNc1ncnc2nc[nH]c12 (centres undefined)	0	0	0	0	0
O=C(NCCc1cccs1)c1cccs1	0	11	0	0	0
COc1ccc(CCCC(=O)O)c(C)c1	0	0	0	1.5	0
CCOC(=O)N1CCN(C(=O)CCn2nc(-c3ccccc3)ccc2=O)CC1	0	0	0	0	4.8
COc1cccc(/C=N/N=C(\N)c2nonc2N)c1O	0	13	0	0	0
Cc1cc(C)nc(NC(=S)NC(=O)c2ccccc2)n1	0	0	0	0	0
O=C(CSc1nnc(-c2ccc(Br)cc2)o1)Nc1cccc2ccccc12	0	0	0	0	0
CCOC(=O)c1[nH]c2c(c1C)C(=O)CC(c1ccc(F)cc1)C2 (centres undefined)	0	0	0	1.2	0
COC(=O)c1cc2c(c3c4ccccc4n(S(=O)(=O)c4ccc(OC)cc4)c13)C(=O)N(Cc1ccc(C(F)(F)F)cc1)C2	0	0	0	0	-
